# Bioassay records from PubChem BioAssay.
# PRMT1 inh: PRMT1 (human) inhibition, primary screen; recombinant PRMT1, activity-based probe fluorescence polarization; AID 652257; inhibition, % at 2.79 µM; Q99873; 1.3% of 370,000 active;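 active = inhibition above about 21% made by adding two undisclosed values, limit read from the data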
# Fam108B counter: Fam108B inhibition, counter-screen for RBBP9 inhibitors; inhibition, % at 9.51 µM; recombinant Fam108B, FP-Rh probe fluorescence polarization; AID 1947; 0.33% of 300,000 active;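 active = inhibition above the screen mean inhibition plus 3 SD, computed separately per campaign, cut at about 18% in these data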;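 also: inhibitors lower polarization as less probe binds the enzyme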
# PME-1 inh: PME-1 (human) inhibition; Q9Y570; recombinant PME-1, FP-Rh probe fluorescence polarization; inhibition, % at 5.9 µM; 0.53% of 320,000 active;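 active = inhibition above the campaign mean of all compounds plus 3 SD, cut at about 26% in these data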;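 also: competitive labeling of PME-1 active site by serine hydrolase directed probe; 0% = PME-1 with DMSO and 100% = wells lacking PME-1 enzyme; inhibitors block probe labeling so polarization falls and inhibition rises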
# Target sequence (Q9Y570 whole entry, looked up): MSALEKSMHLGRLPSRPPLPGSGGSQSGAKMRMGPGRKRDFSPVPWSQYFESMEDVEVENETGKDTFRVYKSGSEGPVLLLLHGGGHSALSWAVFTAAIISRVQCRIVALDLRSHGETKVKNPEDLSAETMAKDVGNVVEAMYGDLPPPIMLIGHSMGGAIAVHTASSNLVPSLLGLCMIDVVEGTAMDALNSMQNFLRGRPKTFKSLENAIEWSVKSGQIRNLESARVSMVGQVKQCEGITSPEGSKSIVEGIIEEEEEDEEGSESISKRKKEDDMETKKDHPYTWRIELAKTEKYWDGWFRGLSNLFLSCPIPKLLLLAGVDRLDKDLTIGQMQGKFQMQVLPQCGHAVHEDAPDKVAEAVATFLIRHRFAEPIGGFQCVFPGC
# TCR CD3 inh: blocks the human TCR-CD3 interaction. TAMRA-labeled TCR probe fluorescence, biochemical. inhibition, % at 9.4 µM. 0.37% of 360,000 active; in the data active = inhibition above about 19%;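 also: recombinant mutant TCR 2C K166C tagged with TAMRA read by polarization; 0% = receptor in buffer alone and 100% = receptor with positive control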
# PAD4 FP inh: PAD4 (human) enzyme inhibition; Q9UM07; recombinant PAD4, RCA probe fluorescence polarization; inhibition, % at 6.36 µM; 0.41% of 330,000 active;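 active = percent inhibition above a cutoff equal to the mean of all tested compounds plus 3 SD, cut at about 15% in these data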;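 also: 0% = PAD4 with RCA probe and DMSO and 100% = probe without PAD4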
# SIAE primary: blocks human sialic acid acetylesterase. Q9HAT2. SIAE FP-Rh probe binding, fluorescence polarization. inhibition, % at 9.66 µM. 0.69% of 370,000 active. AID 1053197;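 active = inhibition above a cutoff: mean of compounds within the control limits plus 3 SD of those, cut at about 17% in these data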;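 also: 0% = plate median of compound wells and 100% = probe without SIAE protein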
# PRMT1 inh conf: confirmation of human PRMT1 inhibitors; shares compounds with PRMT1 inh; recombinant His-PRMT1, activity-based probe fluorescence polarization; inhibition, % at 2.79 µM; 42% of 3,300 active; AID 687036;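 active = mean inhibition across replicates above the hit cutoff derived for the earlier primary screen, cut at about 22% in these data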
# * marks the source's active call; other numbers are inactive results; nt = no result given. An excerpt weighted towards active compounds, which were near 2.6% of everything screened.
SMILES,PRMT1 inh,Fam108B counter,PME-1 inh,TCR CD3 inh,PAD4 FP inh,SIAE primary,PRMT1 inh conf
COc1ccc(CCN2C(=O)CC(NC34CC5CC(CC(C5)C3)C4)C2=O)cc1OC (stereo not given),67*,-1,-4,-6,-5,-5,2
N#CC1=C(N)C(C#N)(C#N)[C@H](c2c(F)cccc2F)[C@H]2CC3(CC=C12)OCCO3,26*,-2,17,2,2,0,14
COc1ccc(NC(=O)CSc2nnc(-c3n[nH]c4c3CCC4)n2N)cc1,-1,nt,nt,nt,nt,3,nt
CC[n+]1c(C)sc2c(C)cc(C)cc21,46*,-2,1,-4,9,0,20
COC(=O)[C@]12C[C@H](CC(=O)NCCCCc3ccccc3)C(=O)N(Cc3ccc(Cl)cc3Cl)C1=C[C@H](C1CCCC1)O[C@@H]2C,1,nt,nt,nt,nt,5,nt
Cc1cccc(NC(=O)C2CCN(c3ncccn3)CC2)c1C,7,nt,nt,nt,nt,5,nt
Cc1ccccc1-n1c(O)cc(=O)[nH]c1=S,28*,1,-15,-17,-6,-9,2
CCCN(CCC)S(=O)(=O)c1ccc(C(=O)NCc2n[nH]c(=S)n2-c2ccc(Cl)c(Cl)c2)cc1,29*,2,0,3,0,6,14
Oc1ccc(C(=S)N2CCCC2)cc1,2,-3,1,-2,0,-2,nt
CC(C)NC(=O)Cn1c(SCC(=O)c2ccc(F)cc2)nc2ccccc21,62*,-5,-2,8,-4,-1,5
CCN(Cc1cn(Cc2ccccc2)nn1)S(=O)(=O)c1ccc(N2CCCC2)cc1Br,-2,nt,nt,nt,nt,0,nt
N#Cc1c(C(F)(F)F)cc(-c2ccco2)nc1SCc1ccccn1,35*,0,-1,-9,-9,-4,-7
S=c1[nH]nc(-c2cc(-c3ccsc3)n[nH]2)n1-c1cccc2ccccc12,28*,3,3,-4,2,2,9
NC(=O)c1ccc(-n2c(CCC(=O)O)ccc2-c2cccs2)cc1,45*,-3,2,1,-6,1,14
CCC(=O)N[C@@H]1C[C@@H]2O[C@@H](CO)CC[C@@H]2O[C@@H]1CCc1ccc(-c2cccc(OC)c2)cc1,-2,nt,nt,nt,nt,5,nt
O=C1CC(N2CCC(Cc3ccccc3)CC2)C(=O)N1CCc1ccccc1 (stereo not given),47*,0,2,4,-3,2,5
